Experimental findings from PubChem BioAssay (EPA / NIEHS) are described below.

Calls of active or inactive are those of the source. How the source made its calls: active means hit-call score of the fitted dose curve at least 0.9, where 1 is the maximum; inactive means score below 0.9.

A short description of the assay: CCTE_Shafer_MEA_dev_burst_rate: CCTE's Neural Network Formation Assay for Burst Rate, Shafer Lab (AID 2284042). The method, then: CCTE_Shafer_MEA_dev assay is conducted using Axion Biosystems 48 well microelectrode array (MEA) plates and Maestro recording system. Each well of the MEA plate contains a grid of 16 microelectrodes embedded in the culture surface. Electrically active cells, such as neurons, can be cultured over the electrodes, and electrical activity in these cells can be recorded extracellularly. The spontaneous firing of neurons is captured from each electrode on a microsecond timescale providing both temporally and spatially precise data. […] The CCTE_Shafer_MEA_dev assay uses primary cultures of rat cortical neurons. Recordings are made on days post-plating 5, 7, 9 and 12. As these cultures mature over time, neural networks develop functional activity and form cohesive networks in which electrical activity can be highly coordinated. CCTE_Shafer_MEA_dev_burst_rate is 1 of 19 assay components of the CCTE_Shafer_MEA_dev assay. It measures the frequency of single-electrode bursts (temporally-clustered groups of action potential firing) as the total number of bursts divided by the length of the recording in a microelectrode array (MEA) using Axion Biosystems Maestro 768 channel amplifier with the AxIS adaptive spike detector. The mean bursting rate is averaged across the active electrodes to report a well-mean value. To collapse across multiple recordings made on days post-plating 5, 7, 9 and 12, the trapezoidal area-under-the-curve of the component is calculated.Data from the assay component CCTE_Shafer_MEA_dev_burst_rate was analyzed into 1 assay endpoint. This assay endpoint, CCTE_Shafer_MEA_dev_burst_rate, was analyzed in the negative analysis fitting direction relative to DMSO as the negative control and baseline of activity. Using a type of functional reporter, gain or loss-of-signal activity can be used to understand electrical activity.
On the day prior to culture, each well was coated thoroughly with 150 uL of 0.05% polyethyleneimine (PEI, Sigma Cat P3143) in 50 mM HEPES (Sigma Cat H7523) at a pH of 8. The plate was incubated at 37C for one hour. PEI was rinsed out with 500 uL of sterile water three times. Plates were stored at 4C until the day of culture. This culture was plated at a seeding density of 1.5 x 10^5 cells/well on a 48-well MEA plate, prepared as described above. Cells were administered via a 25 uL media/laminin ([…]; Sigma Cat L2020-1MG) drop directly onto the microelectrode array, as adding the cells with the laminin results in better attachment than pre-coating with laminin. After 2 hours, an additional 475 uL of cortical media was added and the cells returned to the incubator. Exposure starts at day 0 of plating and is continued over twelve days of network development until the experiment is terminated. Cells are fed with fresh medium on DIV 5 and 9, following the recordings on those days. The entire volume of media in the well is exchanged and any vehicle or compound treatment is renewed. Complete details are found in OP-NHEERL/ISTD/SBB/TJS/2015-03-r0 (available on request, email shafer.tim@epa.gov). Measurement of the electrical activity is non-invasive, and recordings can be made from the same plate over multiple different days of the culture. In cortical neurons, this allows for the measurement of extracellular action potentials over the period during which networks form in the MEA plate.
Consider `NC(=O)C(F)(F)C(F)(F)C(F)(F)C(F)(F)C(N)=O`, for which the compound was classed as inactive. Turning to `O=C(O)C(F)(F)C(F)(F)C(F)(F)OC(F)(F)F`, the result was inactive. Then `OCC(F)(F)C(F)(F)C(F)(F)C(F)(F)C(F)(F)C(F)(F)C(F)(F)C(F)(F)CO`, with “inactive”; and `CO[Si](C)(CCC(F)(F)C(F)(F)C(F)(F)C(F)(F)C(F)(F)C(F)(F)F)OC`, with “inactive”. The result for `CNS(=O)(=O)C(F)(F)C(F)(F)C(F)(F)C(F)(F)C(F)(F)C(F)(F)C(F)(F)C(F)(F)F` reads “inactive”; that for `OCC(F)(F)C(F)(F)C(F)(F)CO`, “inactive”; that for `OC(O)C(F)(F)C(F)(F)F`, “inactive”. On to `NC(O)(C(F)(F)F)C(F)(F)F`, for which the compound was called inactive. With `CCN(CCO)S(=O)(=O)C(F)(F)C(F)(F)C(F)(F)C(F)(F)C(F)(F)C(F)(F)C(F)(F)C(F)(F)F`, the result was inactive. Then `OCC(F)(F)C(F)(F)C(F)(F)C(F)(F)C(F)(F)C(F)(F)CO`, with “inactive”. `FC(F)(F)C(F)(F)C(F)(F)C(F)(F)C(F)(F)C(F)(F)C(F)(F)CCI`: the call was inactive. In the case of `O=S(=O)(O)CCC(F)(F)C(F)(F)C(F)(F)C(F)(F)C(F)(F)C(F)(F)C(F)(F)C(F)(F)F`, the outcome was inactive. The result for `C=CC(=O)OCCC(F)(F)C(F)(F)C(F)(F)C(F)(F)F` reads “inactive”; that for `NC(=O)C(F)(F)C(F)(F)C(F)(F)F`, “inactive”. Then `C=CC(=O)OCC(F)(F)C(F)(F)C(F)(F)COC(=O)C=C`, with “inactive”; and `O=S(=O)(O)CCC(F)(F)C(F)(F)C(F)(F)C(F)(F)F`, with “inactive”. The result for `OCCCCC(F)(F)C(F)(F)C(F)(F)C(F)(F)F` reads “inactive”; that for `NC(=O)C(F)(F)C(F)(F)C(F)(F)C(F)F`, “inactive”. For the compound `OCC(O)CC(F)(F)C(F)(F)C(F)(F)C(F)(F)F` (centres undefined), the call was inactive.
